In PubChem BioAssay:
Records with an inconclusive call do not appear. The source made the active and inactive calls.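 The calls were made as follows, unless noted: active = efflux inhibition above 0.42, the validation set average plus 4 SD; inconclusive = no clear call, values can overlap the other calls; inactive = the rest.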

How the values were obtained:
[1] = rapamycin-like changes in RPL19A-GFP expression – cell-based, S. cerevisiae, multiplex flow cytometry, primary screen (AID 1862; in the data active = percent of DMSO control GFP below about 86%;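 also: lower values mimic rapamycin by blocking the RPL19A rise seen in DMSO cells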); conditions: S. cerevisiae RPL19A-GFP strain, flow cytometry fluorescence, 3 h; at 10 µM; stronger effect = lower value
[2] = TOR pathway GLN3 branch reporter MEP2-GFP changes – S. cerevisiae, multiplex flow cytometry, primary screen (AID 1867;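 active = GFP response, as percent of the DMSO control, above the screen-wide mean plus 3 SD, about 139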;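 also: median GFP channel fluorescence of barcode-gated MEP2-GFP cells measured by flow cytometry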); conditions: S. cerevisiae MEP2-GFP strain, 3 h, at 10 µM, stronger effect = higher value, 100% means same as DMSO wells
[3] = TOR pathway RTG branch CIT2 reporter changes – S. cerevisiae, GFP fusion, multiplex flow cytometry, primary screen (AID 1870;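 active = percent response above a set limit, the screen-wide mean plus 3 SD, cut at about 130% in these data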;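 also: barcoded CIT2-GFP strain pooled with four other GFP strains with rapamycin as positive control; median GFP fluorescence per well over plate mean of DMSO wells so 100% = DMSO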); conditions: S. cerevisiae CIT2-GFP expression, 3 h, at 10 µM, stronger effect = higher value
[4] = TOR pathway LAP4-GFP level changes – S. cerevisiae, multiplex flow cytometry, primary screen (AID 1873;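 active = GFP signal, as percent of the solvent control, above the screen mean plus 3 SD, about 149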); conditions: S. cerevisiae LAP4-GFP expression, 3 h, at 10 µM, stronger effect = higher value
[5] = yeast AGP1-GFP level changes, GLN3 branch – cell-based, multiplex flow cytometry, S. cerevisiae, primary screen (AID 1887;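 active = GFP signal above the screen-wide mean plus 3 SD, that is over about 124.5% of the solvent control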;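 also: AGP1-GFP fusion strain of S. cerevisiae within a five-strain barcoded multiplex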); conditions: 3 h, at 10 µM, stronger effect = higher value
[6] = reduced mouse 2C T cell binding to pMHC/ICAM-1 vesicles – MLPCN validation set, flow cytometry, LFA-1/ICAM-1 modulator project, pilot screen (AID 2523;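 active = response below a set limit, under 55% cells CD8-positive and vesicle-bound, and CD8 cells' 90th-percentile brightness under 279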;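 as to vesicle binding response: mean PE anti-B7-1 fluorescence of CD8+ cells relative to row control; 100% = QL9-loaded vesicles with DMSO vehicle in the same plate row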); conditions: 2C mouse CD8+ T cells, at 7 µM, stronger effect = lower value; double positive events: measured here: CD8+/vesicle+ event percentage
[7] = biological target: Integrin beta-1 (Homo sapiens) + Integrin alpha-4 (Homo sapiens) (UniProt P13612+P05556); assay: alpha4beta1 integrin LIBS antibody binding reduction – U937 cells, HUTS-21 mAb, flow cytometry, validation set, VLA-4 allosteric modulator project, pilot screen (AID 2674;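 active = inhibition above 50%, about 3 SD of the validation set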;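 also: antibody binding induced by the VLA-4 ligand LDV present at three times its Kd; 0% = LDV ligand with antibody and no compound and 100% = antibody without LDV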); conditions: HUTS-21 LIBS mAb binding, at 6.7 µM, stronger effect = higher value, binding induced by LDV ligand
Sequence of Integrin beta-1 (Homo sapiens) + Integrin alpha-4 (Homo sapiens) (P05556 whole entry, looked up): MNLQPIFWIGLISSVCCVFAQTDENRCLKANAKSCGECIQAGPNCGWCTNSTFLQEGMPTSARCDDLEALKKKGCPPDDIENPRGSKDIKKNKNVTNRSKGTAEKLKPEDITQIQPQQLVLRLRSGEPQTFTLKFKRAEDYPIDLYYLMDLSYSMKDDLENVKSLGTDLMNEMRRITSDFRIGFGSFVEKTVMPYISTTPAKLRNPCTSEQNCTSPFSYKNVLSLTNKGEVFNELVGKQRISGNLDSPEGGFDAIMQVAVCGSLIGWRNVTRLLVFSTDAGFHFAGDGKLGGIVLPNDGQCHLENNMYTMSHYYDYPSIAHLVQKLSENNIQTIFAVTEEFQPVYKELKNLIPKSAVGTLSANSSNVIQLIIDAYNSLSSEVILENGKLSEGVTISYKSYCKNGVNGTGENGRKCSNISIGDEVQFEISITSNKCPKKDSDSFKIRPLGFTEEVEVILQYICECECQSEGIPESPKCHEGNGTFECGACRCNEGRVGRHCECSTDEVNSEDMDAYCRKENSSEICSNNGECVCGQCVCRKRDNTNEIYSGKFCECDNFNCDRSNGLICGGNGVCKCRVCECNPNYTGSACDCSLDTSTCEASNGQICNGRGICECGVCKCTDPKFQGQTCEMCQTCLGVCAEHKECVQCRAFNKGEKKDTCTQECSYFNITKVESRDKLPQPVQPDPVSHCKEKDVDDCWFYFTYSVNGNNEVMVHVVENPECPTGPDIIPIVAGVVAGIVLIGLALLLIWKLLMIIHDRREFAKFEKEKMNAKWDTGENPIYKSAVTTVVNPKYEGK
Sequence of Integrin beta-1 (Homo sapiens) + Integrin alpha-4 (Homo sapiens) (P13612 whole entry, looked up): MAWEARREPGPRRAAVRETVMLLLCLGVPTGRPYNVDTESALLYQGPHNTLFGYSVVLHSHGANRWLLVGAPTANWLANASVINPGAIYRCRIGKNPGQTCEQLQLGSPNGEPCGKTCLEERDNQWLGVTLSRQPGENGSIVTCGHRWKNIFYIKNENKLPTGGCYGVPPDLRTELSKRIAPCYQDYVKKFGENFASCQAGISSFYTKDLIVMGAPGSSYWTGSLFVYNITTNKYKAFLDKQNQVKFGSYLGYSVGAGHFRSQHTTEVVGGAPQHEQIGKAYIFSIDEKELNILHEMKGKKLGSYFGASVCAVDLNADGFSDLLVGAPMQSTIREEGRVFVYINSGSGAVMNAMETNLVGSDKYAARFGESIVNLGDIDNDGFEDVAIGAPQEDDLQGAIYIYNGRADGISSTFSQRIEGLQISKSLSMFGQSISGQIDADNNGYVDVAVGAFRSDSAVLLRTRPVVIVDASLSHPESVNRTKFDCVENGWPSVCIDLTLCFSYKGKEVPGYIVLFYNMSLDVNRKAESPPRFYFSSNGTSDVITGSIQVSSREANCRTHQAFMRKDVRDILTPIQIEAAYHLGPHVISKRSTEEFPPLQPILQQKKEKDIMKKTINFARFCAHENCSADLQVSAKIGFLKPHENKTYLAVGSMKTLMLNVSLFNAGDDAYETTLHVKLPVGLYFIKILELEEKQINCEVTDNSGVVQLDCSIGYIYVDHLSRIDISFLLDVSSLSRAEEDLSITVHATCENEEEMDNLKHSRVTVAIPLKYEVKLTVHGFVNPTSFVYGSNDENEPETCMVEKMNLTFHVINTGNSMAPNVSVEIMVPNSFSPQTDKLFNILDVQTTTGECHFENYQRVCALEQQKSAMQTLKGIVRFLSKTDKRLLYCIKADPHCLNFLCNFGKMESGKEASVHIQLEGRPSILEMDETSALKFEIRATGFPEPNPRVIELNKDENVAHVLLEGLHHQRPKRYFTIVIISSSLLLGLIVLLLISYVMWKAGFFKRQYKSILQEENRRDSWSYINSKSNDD

[8] = calorie-restriction mimetic ROS inhibitors, yeast – validation compound set, pilot screen (AID 2706;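 active = superoxide response below 65% of plate, a cut near 3 SD across the whole screen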;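 also: yeast exposed to compound for one week at 30 degrees C before staining; 100% = mean of all compound wells on the same plate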); conditions: S. cerevisiae aging, superoxide DHE fluorescence; at 10 µM; stronger effect = lower value
[9] = biological target: Beta-adrenergic receptor kinase 1 (Homo sapiens) (UniProt P25098); assay: GRK2 binders displacing RNA aptamer, biochemical, validation, human GRK2, bead flow cytometry (AID 488806;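 active = aptamer binding inhibition above 30%, about 3 SD of noise from non-fluorescent compounds; inactive = inhibition at or below 30%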); conditions: bead-bound GRK2, FAM-aptamer displacement, at 10 µM, stronger effect = higher value
Sequence of Beta-adrenergic receptor kinase 1 (Homo sapiens) (P25098 whole entry, looked up): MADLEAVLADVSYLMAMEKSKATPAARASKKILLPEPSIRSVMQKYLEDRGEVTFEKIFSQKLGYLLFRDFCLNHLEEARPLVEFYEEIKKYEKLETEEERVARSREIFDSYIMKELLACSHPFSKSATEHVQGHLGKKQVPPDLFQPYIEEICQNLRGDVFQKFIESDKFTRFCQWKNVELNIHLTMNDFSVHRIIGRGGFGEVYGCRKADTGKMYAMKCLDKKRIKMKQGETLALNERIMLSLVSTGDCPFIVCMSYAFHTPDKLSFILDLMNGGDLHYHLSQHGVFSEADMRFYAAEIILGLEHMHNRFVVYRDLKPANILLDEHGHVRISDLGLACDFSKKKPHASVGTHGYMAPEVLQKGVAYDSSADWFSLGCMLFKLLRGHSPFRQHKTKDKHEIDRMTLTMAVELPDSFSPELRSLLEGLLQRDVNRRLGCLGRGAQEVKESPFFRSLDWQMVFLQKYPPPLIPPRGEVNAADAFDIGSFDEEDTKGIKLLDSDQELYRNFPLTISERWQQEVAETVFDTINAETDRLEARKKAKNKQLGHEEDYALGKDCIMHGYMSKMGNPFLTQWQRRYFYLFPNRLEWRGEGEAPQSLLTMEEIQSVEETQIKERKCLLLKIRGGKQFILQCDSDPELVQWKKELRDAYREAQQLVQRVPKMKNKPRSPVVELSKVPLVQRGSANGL

[10] = biological target: Beta-2 adrenergic receptor (Homo sapiens) (UniProt P07550); assay: agonist-induced loss of surface beta2AR – cell-based, FAP fluorogen, flow cytometry, validation set, pilot screen (AID 504459;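 active = percent response above 42, roughly 3 SD of non-fluorescent test compounds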;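 also: agonist-driven loss of surface beta2AR via internalization measured by FAP dye flow cytometry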); conditions: Am2.2-beta2AR cells, at 10 µM, stronger effect = higher value
Sequence of Beta-2 adrenergic receptor (Homo sapiens) (P07550 whole entry, looked up): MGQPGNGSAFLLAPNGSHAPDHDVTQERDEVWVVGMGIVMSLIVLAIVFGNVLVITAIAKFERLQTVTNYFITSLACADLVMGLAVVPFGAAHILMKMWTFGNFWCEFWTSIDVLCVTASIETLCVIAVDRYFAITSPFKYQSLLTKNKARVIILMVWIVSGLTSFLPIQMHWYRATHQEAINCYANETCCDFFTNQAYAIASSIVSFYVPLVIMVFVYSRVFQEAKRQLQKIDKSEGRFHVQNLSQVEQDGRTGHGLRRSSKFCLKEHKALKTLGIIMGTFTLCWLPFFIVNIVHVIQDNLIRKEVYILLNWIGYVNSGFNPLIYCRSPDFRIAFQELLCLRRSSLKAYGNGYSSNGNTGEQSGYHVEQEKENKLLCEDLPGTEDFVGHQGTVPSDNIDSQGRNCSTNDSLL

[11] = biological target: AP-2 complex subunit beta (Homo sapiens) (UniProt P63010); assay: beta-arrestin/AP2 interaction blockers – biochemical, validation set, GST-AP2 beads, flow cytometry, pilot screen (AID 504541;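 active = inhibition above 54%, about 3 SD of non-fluorescent compounds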;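 also: AP2 carries R879A mutation and is captured from E. coli lysate; bead-bound FITC arrestin peptide fluorescence measuring arrestin peptide binding to AP2; 0% = DMSO wells and 100% = excess unlabeled arrestin peptide control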); conditions: FITC arrestin peptide, at 10 µM, stronger effect = higher value, AP2 beta2 appendage fragment, R879A mutant
Sequence of AP-2 complex subunit beta (Homo sapiens) (P63010 whole entry, looked up, the tested form may be a part, one chain of several): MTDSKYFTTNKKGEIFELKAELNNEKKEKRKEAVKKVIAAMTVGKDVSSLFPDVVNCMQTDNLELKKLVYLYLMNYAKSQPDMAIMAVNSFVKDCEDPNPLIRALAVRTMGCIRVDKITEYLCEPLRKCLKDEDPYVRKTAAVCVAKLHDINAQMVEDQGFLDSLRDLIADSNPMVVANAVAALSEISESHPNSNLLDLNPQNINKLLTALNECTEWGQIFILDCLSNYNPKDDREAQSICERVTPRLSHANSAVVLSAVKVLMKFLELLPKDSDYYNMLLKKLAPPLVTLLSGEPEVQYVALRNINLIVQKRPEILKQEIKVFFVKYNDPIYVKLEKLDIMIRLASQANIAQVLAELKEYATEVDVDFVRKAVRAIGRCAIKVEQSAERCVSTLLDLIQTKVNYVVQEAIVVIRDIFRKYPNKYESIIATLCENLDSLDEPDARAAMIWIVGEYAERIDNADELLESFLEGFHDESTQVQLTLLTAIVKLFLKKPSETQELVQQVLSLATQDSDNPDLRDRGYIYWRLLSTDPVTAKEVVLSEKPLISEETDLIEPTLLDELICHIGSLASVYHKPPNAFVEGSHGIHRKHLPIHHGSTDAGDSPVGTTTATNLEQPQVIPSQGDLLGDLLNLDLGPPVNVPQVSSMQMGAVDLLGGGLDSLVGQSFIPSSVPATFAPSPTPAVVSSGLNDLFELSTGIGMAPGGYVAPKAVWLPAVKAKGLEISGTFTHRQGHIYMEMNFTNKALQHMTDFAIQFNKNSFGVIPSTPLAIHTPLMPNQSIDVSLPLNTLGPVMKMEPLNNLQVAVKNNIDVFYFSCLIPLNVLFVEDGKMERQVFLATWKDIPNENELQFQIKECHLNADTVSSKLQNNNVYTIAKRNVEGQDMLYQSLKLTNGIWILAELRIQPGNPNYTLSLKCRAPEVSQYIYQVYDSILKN

[12] = cytosolic pH regulators acting via V-ATPase – S. cerevisiae, pHLuorin, HTS validation (AID 504600; in the data active = response above about 15%;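 also: plate controls were DMSO for no effect and reference compound for full effect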); conditions: V-ATPase proton transport, at 10 µM, stronger effect = higher value
[13] = test system: anti-desmoglein-3 scFv antibody binding to human DSG3; assay: blockers of pathogenic pemphigus antibody–desmoglein-3 binding – biochemical, validation compound set, bead-based, flow cytometry, pilot screen (AID 588368;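 active = binding below the plate cutoff, the plate median minus 3 SD, with a reading above zero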;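 also: signal is the median channel fluorescence of bead-bound GFP antibody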); conditions: Protein G beads, DSG3-Fc, scFv-GFP binding, at 10 µM, stronger effect = lower value
[14] = Nile Red efflux blockade in pump-expressing yeast – validation compound set, multiplex, phenotypic, pilot screen (AID 588506);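 also: Nile Red retained in cells so higher fluorescence means more efflux inhibition; 0 = negative control wells and 1 = enniatin B 25 µM full block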; conditions: S. cerevisiae pump-expressing triplex, Nile Red efflux flow cytometry; at 10 µM; stronger effect = higher value; the pumps come from Candida albicans
[15] = biological target: ATP-binding cassette sub-family B member 6 (Homo sapiens) (UniProt Q9NP58); assay: blockers of ABCB6-driven porphyrin uptake – K562-ABCB6 cells, flow cytometry, validation set, pilot screen (AID 588550;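 active = inhibition above the screen-wide mean plus 3 SD, about 51%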;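 also: 0% = DMSO wells and 100% = benzethonium chloride 70 µM positive control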); conditions: K562-ABCB6 porphyrin accumulation, 1 h, at 10 µM, stronger effect = higher value
Sequence of ATP-binding cassette sub-family B member 6 (Homo sapiens) (Q9NP58 whole entry, looked up): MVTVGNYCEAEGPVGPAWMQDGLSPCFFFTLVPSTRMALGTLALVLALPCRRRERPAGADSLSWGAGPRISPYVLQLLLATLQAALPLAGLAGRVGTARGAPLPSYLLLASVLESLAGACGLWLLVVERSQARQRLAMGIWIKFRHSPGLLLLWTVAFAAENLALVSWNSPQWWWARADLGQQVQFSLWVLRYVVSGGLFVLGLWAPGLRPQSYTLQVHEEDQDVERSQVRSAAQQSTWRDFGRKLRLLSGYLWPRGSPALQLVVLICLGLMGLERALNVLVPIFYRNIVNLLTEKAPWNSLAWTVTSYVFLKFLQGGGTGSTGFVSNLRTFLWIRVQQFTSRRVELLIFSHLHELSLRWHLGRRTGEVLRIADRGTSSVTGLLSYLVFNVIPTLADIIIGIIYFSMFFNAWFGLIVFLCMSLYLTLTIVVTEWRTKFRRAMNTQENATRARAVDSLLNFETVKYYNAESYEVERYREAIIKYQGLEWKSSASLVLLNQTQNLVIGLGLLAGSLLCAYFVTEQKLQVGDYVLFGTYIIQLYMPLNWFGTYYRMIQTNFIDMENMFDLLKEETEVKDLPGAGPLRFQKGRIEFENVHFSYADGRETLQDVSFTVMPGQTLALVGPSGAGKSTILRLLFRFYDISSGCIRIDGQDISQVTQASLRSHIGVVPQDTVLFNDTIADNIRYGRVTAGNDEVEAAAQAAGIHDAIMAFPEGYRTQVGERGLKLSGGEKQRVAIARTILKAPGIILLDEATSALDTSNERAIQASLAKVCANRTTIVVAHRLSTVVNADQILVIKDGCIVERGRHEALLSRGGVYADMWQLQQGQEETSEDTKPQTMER

[16] = AML differentiation inducers, ER-HoxA9 marrow cells – cell-based, GFP/MAC1 double positive, flow cytometry, validation set, primary screen (AID 588685;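 active = differentiation response of at least 50%, scaled between solvent and reference control, from cells with both markers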;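 also: compound exposure lasts four days before antibody staining and flow analysis; 0% = DMSO wells and 100% = 5 µM fulvestrant positive control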); conditions: stronger effect = higher value, normalized: vehicle 0, fulvestrant 100

Structure (SMILES) | percent of DMSO control GFP [1] | GFP response vs DMSO [2] | percent response of DMSO control [3] | GFP response vs DMSO [4] | GFP response, % of DMSO [5] | double positive events [6] | vesicle binding response [6] | inhibition [7] | superoxide response (% of plate) [8] | aptamer binding inhibition [9] | response [10] | inhibition [11] | response [12] | binding (% of control) [13] | efflux inhibition (fraction of control) [14] | inhibition [15] | differentiation response [16]
NS(=O)(=O)c1cc2c(cc1Cl)NC(C1C[C@H]3C=C[C@@H]1C3)NS2(=O)=O (stereo partly specified) | 104% (inactive) | 106% (inactive) | 105% (inactive) | 105% (inactive) | 106% (inactive) | 61.8% | 153% (inactive) | -19.9% (inactive) | 98.5% (inactive) | 2% (inactive) | -2.86% (inactive) | 11.5% (inactive) | -7.8% (inactive) | 97.3% (inactive) | 0.03 (inactive) | 10% (inactive) | -17.7% (inactive)
O=C(O)CP(=O)(O)O | 97.2% (inactive) | 105% (inactive) | 93.4% (inactive) | 105% (inactive) | 96.8% (inactive) | 66.7% | 206% (inactive) | 11% (inactive) | 99% (inactive) | 6% (inactive) | 6.2% (inactive) | 3.17% (inactive) | -1.85% (inactive) | 105% (inactive) | 0.03 (inactive) | 16% (inactive) | -4.57% (inactive)
O=C(O)c1cnccn1 | 103% (inactive) | 94.7% (inactive) | 93.8% (inactive) | 108% (inactive) | 106% (inactive) | 65% | 160% (inactive) | 21% (inactive) | 102% (inactive) | 4% (inactive) | -18.2% (inactive) | -5% (inactive) | 2.35% (inactive) | 104% (inactive) | -0.21 (inactive) | 6% (inactive) | -4.99% (inactive)
O=C1CC(c2ccc(O)cc2)Oc2cc(O)cc(O)c21 (stereo unspecified) | 107% (inactive) | 99.3% (inactive) | 107% (inactive) | 104% (inactive) | 110% (inactive) | 61.7% | 238% (inactive) | -31.6% (inactive) | 91.7% (inactive) | 1% (inactive) | -11.3% (inactive) | -6.71% (inactive) | 4.67% (inactive) | 94.3% (inactive) | -0.26 (inactive) | 9% (inactive) | 1.22% (inactive)
COc1ccc(OC(C)C(=O)Nc2ccccc2F)cc1 (stereo unspecified) | 102% (inactive) | 99.7% (inactive) | 102% (inactive) | 108% (inactive) | 99.3% (inactive) | 58.4% | 151% (inactive) | 25.7% (inactive) | 90.6% (inactive) | 0% (inactive) | 6.77% (inactive) | -5.67% (inactive) | 0.03% (inactive) | 104% (inactive) | -0.15 (inactive) | 8% (inactive) | -6.03% (inactive)
CC(C)OC(=O)CC12CN3CN(C1)CC(CC(=O)OC(C)C)(C3)C2=O | 99.5% (inactive) | 115% (inactive) | 90.1% (inactive) | 119% (inactive) | 105% (inactive) | 60.5% | 179% (inactive) | -0.43% (inactive) | 92.3% (inactive) | 1% (inactive) | -2.44% (inactive) | 11.2% (inactive) | -2% (inactive) | 103% (inactive) | 0.12 (inactive) | 11% (inactive) | 39.2% (inactive)
O=C(O)c1cc2cc(Cl)cc(Cl)c2oc1=O | 97.9% (inactive) | 129% (inactive) | 104% (inactive) | 80.9% (inactive) | 93.1% (inactive) | 41.9% | 63.6% (active) | -12.9% (inactive) | 113% (inactive) | 7% (inactive) | -14.8% (inactive) | 8.6% (inactive) | 10.3% (inactive) | 98.7% (inactive) | 0.05 (inactive) | 8% (inactive) | 27.8% (inactive)
C#C[C@]1(O)CC[C@H]2[C@@H]3CCc4cc(O)ccc4[C@H]3CC[C@@]21C | 94.4% (inactive) | 109% (inactive) | 110% (inactive) | 84.7% (inactive) | 100% (inactive) | 51.2% | 88.7% (inactive) | 7.43% (inactive) | 76.7% (inactive) | -5% (inactive) | -0.6% (inactive) | 1.36% (inactive) | 2.14% (inactive) | 106% (inactive) | 0.19 (inactive) | 9% (inactive) | -3.28% (inactive)
Cc1ccc2nc(N=C(N)N)nc(C)c2c1 | 111% (inactive) | 107% (inactive) | 110% (inactive) | 114% (inactive) | 118% (inactive) | 58.7% | 124% (inactive) | -13.2% (inactive) | 91.5% (inactive) | -1% (inactive) | -5.11% (inactive) | 0.05% (inactive) | 5.97% (inactive) | 109% (inactive) | -0.02 (inactive) | 5% (inactive) | -8.96% (inactive)
CCc1ccc(/C=C2\Oc3cc(OC(=O)N4CCOCC4)ccc3C2=O)cc1 | 98.7% (inactive) | 99.6% (inactive) | 83.4% (inactive) | 125% (inactive) | 79.8% (inactive) | 64.9% | 164% (inactive) | 11.7% (inactive) | 173% (inactive) | 4% (inactive) | -17.4% (inactive) | -5.57% (inactive) | 1.83% (inactive) | 99.3% (inactive) | 0.29 (inactive) | 0% (inactive) | 6.83% (inactive)
CN1/C(=C\C=Nc2ccccc2)C(C)(C)c2ccccc21 | 102% (inactive) | 102% (inactive) | 98.3% (inactive) | 103% (inactive) | 113% (inactive) | 61.9% | 196% (inactive) | – | 101% (inactive) | -1% (inactive) | -50.9% (inactive) | 11.8% (inactive) | 0.09% (inactive) | 116% (inactive) | 0 (inactive) | – | 2.89% (inactive)
COc1ccc(C(=O)O)cc1F | 104% (inactive) | 107% (inactive) | 107% (inactive) | 94.8% (inactive) | 103% (inactive) | 65.5% | 151% (inactive) | -1.09% (inactive) | 105% (inactive) | 3% (inactive) | 3.73% (inactive) | 15.5% (inactive) | -13.5% (inactive) | 102% (inactive) | -0.09 (inactive) | -3% (inactive) | -8.96% (inactive)
Fc1ccc(-c2cc(-c3ccccc3)nc(-n3cccn3)n2)cc1 | 96.5% (inactive) | 106% (inactive) | 99.3% (inactive) | 97.2% (inactive) | 75.4% (inactive) | 57.7% | 11.1% (inactive) | 6.85% (inactive) | 92% (inactive) | 4% (inactive) | 8.42% (inactive) | 34.7% (inactive) | 0.43% (inactive) | 102% (inactive) | 0.3 (inactive) | 2% (inactive) | 20.9% (inactive)
NC(=O)c1ccccc1O | 103% (inactive) | 108% (inactive) | 92.8% (inactive) | 95.8% (inactive) | 97.4% (inactive) | 64.5% | 199% (inactive) | 11.1% (inactive) | 95.9% (inactive) | -1% (inactive) | 6.88% (inactive) | 33.5% (inactive) | -2.79% (inactive) | 100% (inactive) | 1.03 (active) | 3% (inactive) | 10.3% (inactive)
